Paper PMC5540273 (PLoS ONE, 2017)
Read-outs that look alike come from different tables or passages of the source.

Assays:
DYRK1B = details: n = 1
DYRK2 = details: concentration: 1 μM, replicates: in singlicate; n = 1
EGFR = details: concentration: 1 μM, replicates: in singlicate; n = 1
EIF2AK1 = details: n = 1
EPHA1 = details: concentration: 1 μM, replicates: in singlicate; n = 1
EPHA2 = details: concentration: 1 μM, replicates: in singlicate; n = 1
EPHA3 = details: concentration: 1 μM, replicates: in singlicate; n = 1
EPHA4 = details: concentration: 1 μM, replicates: in singlicate; n = 1
EPHA5 = details: concentration: 1 μM, replicates: in singlicate; n = 1
EPHA6 = details: n = 1
EPHA7 = details: concentration: 1 μM, replicates: in singlicate; n = 1
EPHA8 = details: concentration: 1 μM, replicates: in singlicate; n = 1
EPHB1 = details: concentration: 1 μM, replicates: in singlicate; n = 1
EPHB2 = details: concentration: 1 μM, replicates: in singlicate; n = 1
EPHB3 = details: concentration: 1 μM, replicates: in singlicate; n = 1
EPHB4 = details: concentration: 1 μM, replicates: in singlicate; n = 1
EPHB6 = details: concentration: 1 μM, replicates: in singlicate; n = 1
ERBB2 = details: concentration: 1 μM, replicates: in singlicate; n = 1
ERBB3 = details: concentration: 1 μM, replicates: in singlicate; n = 1
ERBB4 = details: concentration: 1 μM, replicates: in singlicate; n = 1
[1] = concentration: 1 μM, replicates: in singlicate
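Note: KINOMEscan kinase panel screen.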

With `O=C(O)C(F)(F)F.O=c1[nH]ccc2nc(N[C@@H]3CCNC3)nc(Nc3ccc4c(c3)S(=O)(=O)CC4)c12` [GSK2181306] the “%Inh” value (DYRK1B; [1]) was 81%, the “%Inh” value (DYRK2) was 52% and the “%Inh” value (EGFR) was 33%. The “%Inh” value (EIF2AK1; [1]) was 4%, the “%Inh” value (EPHA1) was 12% and the “%Inh” value (EPHA2) was 7%. For the same compound, the “%Inh” value (EPHA3) was 93.9%, the “%Inh” value (EPHA4) was 16% and the “%Inh” value (EPHA5) was 0%. For the same compound, the “%Inh” value (EPHA6; [1]) was 16%, the “%Inh” value (EPHA7) was 27% and the “%Inh” value (EPHA8) was 24%. The “%Inh” value (EPHB1) was 9%, the “%Inh” value (EPHB2) was 0% and the “%Inh” value (EPHB3) was 5%. For the same compound, the “%Inh” value (EPHB4) was 8%, the “%Inh” value (EPHB6) was 19% and the “%Inh” value (ERBB2) was 8%. For the same compound, the “%Inh” value (ERBB3) was 0% and the “%Inh” value (ERBB4) was 0%.

In the case of `CNc1nccc(-c2ccc3c(N)n[nH]c3c2)n1` [GSK2206003], the “%Inh” value (DYRK1B; [1]) is reported as 99.1%, the “%Inh” value (DYRK2) is reported as 90% and the “%Inh” value (EGFR) is reported as 25%. The “%Inh” value (EIF2AK1; [1]) was 0%, the “%Inh” value (EPHA1) was 11% and the “%Inh” value (EPHA2) was 0%. The “%Inh” value (EPHA3) was 12%, the “%Inh” value (EPHA4) was 7% and the “%Inh” value (EPHA5) was 0%. The “%Inh” value (EPHA6; [1]) was 0%, the “%Inh” value (EPHA7) was 9% and the “%Inh” value (EPHA8) was 18%. For the same compound, the “%Inh” value (EPHB1) was 5%, the “%Inh” value (EPHB2) was 0% and the “%Inh” value (EPHB3) was 5%. The “%Inh” value (EPHB4) was 2%, the “%Inh” value (EPHB6) was 11% and the “%Inh” value (ERBB2) was 50%. For the same compound, the “%Inh” value (ERBB3) was 8% and the “%Inh” value (ERBB4) was 31%.

In the case of `Cn1cc(-c2cnc(N)c3c(-c4ccc5c(c4)CCN5C(=O)Cc4ccccc4)csc23)cn1` [GSK2593074], the “%Inh” value (DYRK1B; 1 µM) is reported as 0%, the “%Inh” value (DYRK2) is reported as 8% and the “%Inh” value (EGFR) is reported as 3%. For the same compound, the “%Inh” value (EIF2AK1; 1 µM) was 7%, the “%Inh” value (EPHA1) was 11% and the “%Inh” value (EPHA2) was 0%. The “%Inh” value (EPHA3) was 0%, the “%Inh” value (EPHA4) was 11% and the “%Inh” value (EPHA5) was 0%. The “%Inh” value (EPHA6; 1 µM) was 11%, the “%Inh” value (EPHA7) was 6% and the “%Inh” value (EPHA8) was 8%. For the same compound, the “%Inh” value (EPHB1) was 6%, the “%Inh” value (EPHB2) was 2% and the “%Inh” value (EPHB3) was 4%. The “%Inh” value (EPHB4) was 9%, the “%Inh” value (EPHB6) was 98.3% and the “%Inh” value (ERBB2) was 0%. The “%Inh” value (ERBB3) was 4% and the “%Inh” value (ERBB4) was 0%.

`Cn1cc(-c2ccc3c(c2)CCN3C(=O)Cc2cc(F)cc(C(F)(F)F)c2)c2c(N)ncnc21` [GSK2635225] was tested, and the “%Inh” value (DYRK1B; [1]) was 0%, the “%Inh” value (DYRK2) was 4% and the “%Inh” value (EGFR) was 23%. The “%Inh” value (EIF2AK1; [1]) was 22%, the “%Inh” value (EPHA1) was 21% and the “%Inh” value (EPHA2) was 11%. For the same compound, the “%Inh” value (EPHA3) was 26%, the “%Inh” value (EPHA4) was 0% and the “%Inh” value (EPHA5) was 0%. The “%Inh” value (EPHA6; [1]) was 17%, the “%Inh” value (EPHA7) was 2% and the “%Inh” value (EPHA8) was 2%. The “%Inh” value (EPHB1) was 21%, the “%Inh” value (EPHB2) was 15% and the “%Inh” value (EPHB3) was 12%. For the same compound, the “%Inh” value (EPHB4) was 8%, the “%Inh” value (EPHB6) was 44% and the “%Inh” value (ERBB2) was 10%. The “%Inh” value (ERBB3) was 0% and the “%Inh” value (ERBB4) was 0%.

With `CC(C)c1nc(-c2ccc(F)c(NS(=O)(=O)c3c(F)cccc3F)c2)c(-c2ccnc(Nc3ccc(N4CCOCC4)nc3)n2)s1` [GSK1804250] the “%Inh” value (DYRK1B; [1]) was 0%, the “%Inh” value (DYRK2) was 2% and the “%Inh” value (EGFR) was 82%. The “%Inh” value (EIF2AK1; [1]) was 67%, the “%Inh” value (EPHA1) was 96.2% and the “%Inh” value (EPHA2) was 17%. For the same compound, the “%Inh” value (EPHA3) was 31%, the “%Inh” value (EPHA4) was 30% and the “%Inh” value (EPHA5) was 1%. The “%Inh” value (EPHA6; [1]) was 50%, the “%Inh” value (EPHA7) was 12% and the “%Inh” value (EPHA8) was 70%. The “%Inh” value (EPHB1) was 21%, the “%Inh” value (EPHB2) was 0% and the “%Inh” value (EPHB3) was 24%. The “%Inh” value (EPHB4) was 12%, the “%Inh” value (EPHB6) was 97.3% and the “%Inh” value (ERBB2) was 95.8%. For the same compound, the “%Inh” value (ERBB3) was 98.8% and the “%Inh” value (ERBB4) was 78%.

For `CCn1cnc2c(NCc3ccccc3)ncnc21` [SKF-96418], the “%Inh” value (DYRK1B; [1]) was 37%, the “%Inh” value (DYRK2) was 15% and the “%Inh” value (EGFR) was 0%. The “%Inh” value (EIF2AK1; [1]) was 0%, the “%Inh” value (EPHA1) was 0% and the “%Inh” value (EPHA2) was 0%. The “%Inh” value (EPHA3) was 0%, the “%Inh” value (EPHA4) was 7% and the “%Inh” value (EPHA5) was 0%. The “%Inh” value (EPHA6; [1]) was 0%, the “%Inh” value (EPHA7) was 0% and the “%Inh” value (EPHA8) was 0%. For the same compound, the “%Inh” value (EPHB1) was 0%, the “%Inh” value (EPHB2) was 0% and the “%Inh” value (EPHB3) was 0%. The “%Inh” value (EPHB4) was 0%, the “%Inh” value (EPHB6) was 0% and the “%Inh” value (ERBB2) was 24%. The “%Inh” value (ERBB3) was 28% and the “%Inh” value (ERBB4) was 4%.

With `Cc1ccc(-c2ccc3occ(-c4ccc(S(C)=O)cc4)c3c2)nn1` (centres unmarked) the “%Inh” value (DYRK1B; [1]) was 33%, the “%Inh” value (DYRK2) was 0% and the “%Inh” value (EGFR) was 0%. For the same compound, the “%Inh” value (EIF2AK1; [1]) was 0%, the “%Inh” value (EPHA1) was 0% and the “%Inh” value (EPHA2) was 4%. The “%Inh” value (EPHA3) was 6%, the “%Inh” value (EPHA4) was 11% and the “%Inh” value (EPHA5) was 0%. The “%Inh” value (EPHA6; [1]) was 21%, the “%Inh” value (EPHA7) was 0% and the “%Inh” value (EPHA8) was 0%. For the same compound, the “%Inh” value (EPHB1) was 0%, the “%Inh” value (EPHB2) was 14% and the “%Inh” value (EPHB3) was 14%. The “%Inh” value (EPHB4) was 6%, the “%Inh” value (EPHB6) was 0% and the “%Inh” value (ERBB2) was 0%. The “%Inh” value (ERBB3) was 0% and the “%Inh” value (ERBB4) was 3%.

`COc1ccc(C)c(Nc2ccnc(Nc3ccc(-c4cnc[nH]4)cc3)n2)c1.Cl` [GW784041] was tested, and the “%Inh” value (DYRK1B; [1]) was 0%, the “%Inh” value (DYRK2) was 0% and the “%Inh” value (EGFR) was 28%. The “%Inh” value (EIF2AK1; [1]) was 0%, the “%Inh” value (EPHA1) was 62% and the “%Inh” value (EPHA2) was 45%. The “%Inh” value (EPHA3) was 3%, the “%Inh” value (EPHA4) was 31% and the “%Inh” value (EPHA5) was 4%. The “%Inh” value (EPHA6; [1]) was 12%, the “%Inh” value (EPHA7) was 6% and the “%Inh” value (EPHA8) was 26%. For the same compound, the “%Inh” value (EPHB1) was 14%, the “%Inh” value (EPHB2) was 21% and the “%Inh” value (EPHB3) was 17%. The “%Inh” value (EPHB4) was 60%, the “%Inh” value (EPHB6) was 69% and the “%Inh” value (ERBB2) was 0%. For the same compound, the “%Inh” value (ERBB3) was 89% and the “%Inh” value (ERBB4) was 0%.

`O=C(Nc1n[nH]c2nc(-c3ccccc3O)ccc12)C1CC1` [SB-711880] was tested, and the “%Inh” value (DYRK1B; [1]) was 56%, the “%Inh” value (DYRK2) was 14% and the “%Inh” value (EGFR) was 27%. The “%Inh” value (EIF2AK1; [1]) was 0%, the “%Inh” value (EPHA1) was 0% and the “%Inh” value (EPHA2) was 4%. The “%Inh” value (EPHA3) was 30%, the “%Inh” value (EPHA4) was 0% and the “%Inh” value (EPHA5) was 5%. The “%Inh” value (EPHA6; [1]) was 0%, the “%Inh” value (EPHA7) was 58% and the “%Inh” value (EPHA8) was 37%. The “%Inh” value (EPHB1) was 0%, the “%Inh” value (EPHB2) was 0% and the “%Inh” value (EPHB3) was 0%. The “%Inh” value (EPHB4) was 0%, the “%Inh” value (EPHB6) was 53% and the “%Inh” value (ERBB2) was 0%. For the same compound, the “%Inh” value (ERBB3) was 0% and the “%Inh” value (ERBB4) was 0%.

With `Cc1ccc(O)cc1Nc1ccnc2ccc(C(C)(C)C)cc12` [GW856805] the “%Inh” value (DYRK1B; [1]) was 19%, the “%Inh” value (DYRK2) was 19% and the “%Inh” value (EGFR) was 37%. The “%Inh” value (EIF2AK1; [1]) was 44%, the “%Inh” value (EPHA1) was 99% and the “%Inh” value (EPHA2) was 92.9%. The “%Inh” value (EPHA3) was 71%, the “%Inh” value (EPHA4) was 91.3% and the “%Inh” value (EPHA5) was 99.3%. For the same compound, the “%Inh” value (EPHA6; [1]) was 79%, the “%Inh” value (EPHA7) was 0% and the “%Inh” value (EPHA8) was 98.2%. For the same compound, the “%Inh” value (EPHB1) was 97.4%, the “%Inh” value (EPHB2) was 92.5% and the “%Inh” value (EPHB3) was 100%. The “%Inh” value (EPHB4) was 97.1%, the “%Inh” value (EPHB6) was 24% and the “%Inh” value (ERBB2) was 32%. The “%Inh” value (ERBB3) was 15% and the “%Inh” value (ERBB4) was 24%.
